Here are results for 40 sequences from the supplement of paper PMC6555819.

The assay has as its system VDR:RXRa (NR concentration 270 nM, RXRa partner concentration 90 nM). In words: PBM binding z-score (relative to random genomic background probes); higher = stronger binding; sequences stand for … in GC…GCGATTGACAGCGTAGAATGAAGG
How it is done:
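Protein-binding microarray (Agilent 4x180K custom design, double-stranded 60-nt probes: 5' GC cap, 34-nt variable region, 24-nt constant primer region; full probe sequence given). Purified or IVT nuclear receptor:RXRα heterodimers (3:1 NR:RXRα, mostly 270:90 nM) or homodimers were incubated for 1 h in PBS with 2% milk and no ligand, then detected with Alexa488 antibodies. Fluorescence from o1-orientation probes (~5 replicates averaged) was converted to z-scores against 500 random hg19 background probes. Variable regions are seed direct-repeat (DR0–DR5) sites, all their single-nucleotide variants and half-site ablations.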
As to CCGACTGGGGCAGAAAGGTTACTATACCATCCGG, the PBM binding z-score was 0.555.
The same measure for ATATCTAGGTTAAGGGTCATTCAGGTTGGTTCGC: 5.89.
The same measure for CAGACTAGGTCACCGGAAGGTCAAAGTCCGCATG: 5.78; for ATCTCAAGGTAAAAGTTCAGTGAATCCCGAGGAT: 1.6.
The same measure for CATGCTAGGTCATGGTCAGCTAATCTACAGTATG: 1.79; for ATCTCTAGGTAAAAGTTCAGTGCATCCCGAGGAT: 1.69; for AGAATGAGGTTATACGTAGAACAGGGAAGAAAGT: 1.26.
As for ATCTCTAGGTAAAGATCGTTCAGTGAATGCAAAT, the PBM binding z-score was 0.221.
The same measure for ACTATTAGTTGAGACGAGGGCAACCGGTAGGTTG: 0.837; for CAAACTAGGTCAAGACGTCAAAGTCCGCTTCCCG: 1.62; for GCTTACGGGTCAAATGTTATAGCATGAATAGAAT: 3.64.
The same measure for CTCGAAAGGTCGGGTGAGGTGAGTATACGGATAA: 3.18; for TCTCGGAGGACACGTAGGTCAGAGCTTTCCAGAG: 1.13.
The same measure for TCTGCCAGGTCAGTTGGTCAGCTAACGAGCTGCC: 0.52.
Consider ATCTCTAGGTAACAAGTTCAGTGAAAGAGAGGAC, for which the PBM binding z-score turned out to be 2.13.
The same measure for CCGACTGGGGCATAAGGTTGCCATAAGCCAGCCC: -0.377.
On to ATCGAAAGGTCGAAGGTAAGTATACCCACCCGAA, for which the PBM binding z-score was 2.51.
Sequence ATCGCTAGGTAAGACTCAGTTCAGTGAAGAACGC registered a PBM binding z-score of -0.0263.
The same measure for TAGCCTAGGTCATGCGGGCCAGTTTAGTGTCGGC: 2.97.
In the case of ACCGAAAGGTCGAAGGTGAGTATACCCACCCGAA, the PBM binding z-score was 2.95.
The same measure for TCTAGTTGGTCAAAGGTTACACACTCGAAATGCG: 3.11; for ATCTAAAGGTCGAGGTGAGTATAGAGAAAGGGAA: 3.08.
Consider TCTCCTAGGTCAACGATGGTCAGCTAATCTGCTA, for which the PBM binding z-score is 2.39.
The same measure for CCTTACGGGTCTCGAGGTTATAGCACGACGAGCG: 0.479.
ATCGGAAGGTCGAAGGTGAGTATACCCACCCGAA gave a PBM binding z-score of 1.5.
The same measure for CCTCGGAGGACAACAGGAGGTCAGACCTGCCAGA: 1.95; for TCATATAGGTAATACAGGTGCAAGTCGGCATCTA: 1.91.
GCAGACAGGTGAAACGCCGGTAACTCAGGGTGGC yielded a PBM binding z-score of -0.708.
The sequence GGAACGTGGGCAAGTTGATAGCAGAGTTTGATGG gave a PBM binding z-score of -0.629.
The same measure for GCAGACAGGTGAAAAGCAGGTAACTCAGGGTGGC: -0.329; for CGTCCAAGGTCAGAGAGGTCTGTGAATGCCGAGT: 4.72; for CCTACTGGCCCAAAAAGGTCATTGATGCCGATAA: 4.47.
The same measure for AGAACGAGGGCAATGAGGTGATAGCACGGGTGGC: 3.78.
The same measure for CGAACTAGGTCAGAACAGCACAGTGAAGGATGAT: 0.261.
In turn, ATCTCTAGGTAAGACTCAGTTCTGTGAAGAACGC yielded a PBM binding z-score of 0.069.
CCTGCTAGGTCAGTGGTCAGCTAAAGCAGCTCGC: the PBM binding z-score is -0.183.
The same measure for ACTTACGGGTCAACGAGATTATAGCACGCGTATA: 5; for GCTGCTAGATCAGGTTGGTCAGCTAACGGGTACG: -0.639.
The same measure for ATATGTAGGTTAAGGGTCATTCCGGTTGGTTCGC: 5.11; for CCTACTGGGCCATCAGGACATTGATATCAACGTT: -0.324.
